HSP90 refold inh: HSP90 refolding inhibition in rabbit reticulocyte lysate | actives 0.91% (n = 290,000) | luciferase refolding luminescence, 3 h | inhibition, % at 5.6 µM | AID 1789;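 active = inhibition above the screen-wide mean plus 3 SD, computed separately per campaign, cut at about 16% in these data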;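 also: 0% = DMSO wells and 100% = 60 µM geldanamycin wells; inhibitors lower the luminescence because luciferase stays unfolded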
Hsp70 activator: switches on Hsp70 transcription; HeLa Hsp70 promoter luciferase reporter, luminescence; scaled: vehicle 0, proteasome-inhibitor control 100%; actives 0.04% (n = 200,000); activation, % at 10 µM;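 active = activation above the mean across all tested compounds plus 3 SD, cutoff set per campaign, cut at about 5.5% in these data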;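 also: 100% = MG132 at 30 µM as the positive control and 0% = DMSO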
NALP1 yeast inh: inhibitors of NALP1 inflammasome in yeast | actives 0.61% (n = 280,000) | S. cerevisiae NALP1/ASC/caspase-1 growth, X-gal OD620, 72 h | inhibition, % at 10 µM; in the data active = inhibition mostly above about 24%, no sharp cut-off; inactive = mostly below about 32%
pCIP destab: compounds decreasing mouse p/CIP protein stability; F442A p/CIP-EGFP cells, EGFP fluorescence, 16 h; decrease of EGFP signal, % at 10 µM; actives 0.01% (n = 290,000);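 active = EGFP signal decrease of at least 30% at 10 µM or well 3 SD below plate mean, unless failing retest; inactive = the rest, including hits failing retest or dose response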
HSF1 activator: increases HSF-1 driven luciferase reporter signal. NIH3T3-HGL HSF-1 luciferase reporter, MG132, 8 h; 100% = twice DMSO control signal. activation, % at 9 µM. actives 1.7% (n = 300,000). AID 504408;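 active = mean replicate activation of at least 50% with a set share of replicates each reaching 50%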;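 also: 0% = median of the neutral control wells and 100% = twice that signal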
HSF1 inh: HSF1 inhibition | actives 0.77% (n = 300,000) | AID 2098 | NIH3T3-HGL HSE-luciferase, MG132-induced, luminescence 8 h; hits give low values | activity change, negative = inhibition, % at 7.5 µM (by protocol);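 active = more than half of replicate wells show activity change below -50%, luminescence cut by over half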;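 also: luciferase reports HSF-1 transcriptional activity via heat shock element; 0% = median of DMSO wells and -100% = zero luminescence signal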
* = called active by the depositor; nt = not tested or not shown. Sampled rows, rich in hits. Any-hit rate of the full collection: about 3.8%.

SMILES	HSP90 refold inh	Hsp70 activator	NALP1 yeast inh	pCIP destab	HSF1 activator	HSF1 inh
O=C(N/N=C/c1cc([N+](=O)[O-])ccc1O)NC12CC3CC(CC(C3)C1)C2	14	0	18	4	-56	-50*
CC(C)(C)c1ccc(C(=O)C2CCCN(C(=O)CCn3cncn3)C2)cc1 (configuration not stated)	-4	nt	-5	-4	13	11
CN1c2ccccc2Sc2cc(N)ccc21	0	nt	52*	-14	2	1
Cc1ccc(CN2CCN(Cc3cccc(OCCO)c3)CC2CCO)o1 (configuration not stated)	5	0	-12	1	-89	-86*
O=C(CCN1C(=O)/C(=C/c2ccc(F)cc2)SC1=S)NCCCn1ccnc1	3	nt	7	-15	-69	-59*
Cn1c(SCC(=O)Nc2ccccc2)nnc1-c1ccc2nonc2c1	3	nt	-3	6	-1	-2
COc1ccc(/C=C(\C#N)C(=O)Nc2cccc(C)n2)cc1	1	nt	18	-8	71*	52
c1c2c(cc3sc(N4CCOCC4)nc13)OCO2	2	0	17	-4	41	11
Fc1ccc(-c2nc3nc4ccccc4nc3n2Cc2ccco2)cc1	17*	0	-4	-8	36	23
CCCCN(C1CCS(=O)(=O)C1)S(=O)(=O)c1cc(C)ccc1C (configuration not stated)	nt	nt	nt	nt	-6	-5
Cc1cc(SCc2cccc([N+](=O)[O-])c2)nc(=O)[nH]1	0	nt	8	2	1	-1
CC(C)c1ccccc1NC(=O)COC(=O)COc1ccccc1[N+](=O)[O-]	1	0	22	-5	-14	-2
C/C(=N\N=c1/sc2ccccc2n1C)c1ccc(N2CCOCC2)cc1	1	1	14	-9	66*	25
O=c1[nH][nH]c2cc(=O)n(-c3cccc(C(F)(F)F)c3)nc12	-3	0	-12	-1	52*	8
CCN(CC)S(=O)(=O)c1ccc(C)c(NC(=O)CNc2cccc(S(=O)(=O)N3CCOCC3)c2)c1	nt	nt	nt	nt	-14	-2
CCN(CC)C(=O)C(=O)Nc1ccc(F)c(Cl)c1	-3	0	4	11	34	11
O=C(O)CC(CC(=O)Nc1ccc(F)c(Cl)c1)c1ccc(Cl)cc1Cl (configuration not stated)	-4	nt	9	-11	14	-1
O=C1NC(=O)C2(CCc3ccccc32)N1 (configuration not stated)	-1	0	11	-9	-82	-77*
O=C(c1ccccc1)c1c2c(cc3sc4ccccc4[n+]13)-c1cccc3cccc-2c13	11	0	58*	-25	nt	nt
Cc1ccc(C(=O)C(C)OC(=O)c2ccccc2[N+](=O)[O-])cc1 (configuration not stated)	6	0	18	2	87*	51
Cc1nc([N+](=O)[O-])c(Sc2nc3ccccc3n2C)n1Cc1ccccc1	-1	0	25	-9	79*	53
COC(=O)c1ccc(CNS(=O)(=O)c2ccc3ccccc3c2)cc1	-2	nt	26	-8	2	3
Cc1ccc(COc2ccc(C)nc2[N+](=O)[O-])cc1	13	nt	9	-8	75*	30
O/N=C/c1cc(Br)cc(Br)c1OCc1ccccc1	2	-1	nt	-5	9	4
Cc1c(Cl)cccc1NC(=O)CS(=O)(=O)c1ccccc1	0	nt	0	-7	-55	-47
SMILES	HSP90 refold inh	Hsp70 activator	NALP1 yeast inh	pCIP destab	HSF1 activator	HSF1 inh
O=C(CCCCCNC(=O)N1CCn2c1nc1ccccc12)NCc1ccc(Cl)cc1	-7	nt	5	0	51*	32
CCCC(=O)c1cc2ccccc2oc1=O	0	0	13	-18	1	-1
O=C1CN(S(=O)(=O)c2ccc([N+](=O)[O-])cc2)CC(=O)N1	2	nt	-14	1	10	-6
Cc1ccc(OCC(=O)Nc2c[nH]c(=O)[nH]c2=O)cc1C	0	0	-2	1	-64	-52*
COc1ccc(C(=O)Nc2nc3ccccc3s2)c(OC)c1	91*	nt	nt	4	-93	-93*
CCOc1ccc2nc(NC(=O)c3ccoc3C)sc2c1	28*	0	19	2	0	-7
CCc1c(C)c(C#N)c2nc3ccccc3n2c1Cl	-2	0	27	3	435*	378

Source: PubChem BioAssay (several laboratories)
